# Screens (PubChem)
# HPGD block = qHTS Assay for Inhibitors of HPGD (15-Hydroxyprostaglandin Dehydrogenase); 15-hydroxyprostaglandin dehydrogenase [NAD(+)] (Homo sapiens), P15428; purified HPGD, NADH fluorescence kinetic, PGE2 substrate; Potency, µM, for inactives: top-dose activity change, negative = inhibition, usual class: inhibitors; hit rate 4.3% among 150,000; AID 894, 2007; further: potency means the concentration at half of the fitted maximal effect
# Target sequence (P15428 whole entry, looked up): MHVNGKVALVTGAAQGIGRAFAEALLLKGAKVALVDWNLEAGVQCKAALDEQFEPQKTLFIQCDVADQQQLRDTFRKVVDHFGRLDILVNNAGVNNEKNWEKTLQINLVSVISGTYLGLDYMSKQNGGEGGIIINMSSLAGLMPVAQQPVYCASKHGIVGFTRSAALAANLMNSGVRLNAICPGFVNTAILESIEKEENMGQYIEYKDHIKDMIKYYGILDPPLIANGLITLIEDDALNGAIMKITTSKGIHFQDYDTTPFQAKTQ
#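 NADH formation kinetics: reaction with 30 uM PGE2 and 1 mM NAD+ (final), 20 nM enzyme, Tris-HCl pH 8 with Tween 20, after 15 min compound preincubation at room temperature. Fluorescence change, last versus first of five reads.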
# ALDH1A1 block = qHTS Assay for Inhibitors of Aldehyde Dehydrogenase 1 (ALDH1A1) | Purified ALDH1A1, NADH fluorescence, propionaldehyde substrate | Potency, µM (top dose mostly 75.3 µM), without a hit: top-dose activity, negative = inhibition, usual class: inhibitors | hit rate 7.3% among 220,000;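 further: potency means the concentration at half of the fitted maximal effect; plate controls were no enzyme wells and a reference inhibitor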
# PNC assembly inh = High Content Assay for Compounds that inhibit the Assembly of the Perinucleolar Compartment | PC3M PTB-GFP, PNC prevalence imaging, 16 h; stronger effect = lower value | activity change (PNC), negative = inhibition, % at 10 µM | hit rate 3.1% among 140,000 | AID 2417, 2010;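 active means readout at or below -70, meaning at least 70% loss of cells showing the perinucleolar compartment, a nuclear body marking cancer cells; inconclusive means readout between -30 and a set limit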;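 further: plate controls were DMSO wells for no effect and camptothecin positive control wells for full effect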
#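 Read-out is percentage of cells bearing a perinucleolar compartment, from automated 20x imaging of fixed, Hoechst-stained PC3M PTB-GFP cells. Cells were seeded 4 h, then exposed 16 h to compound (23 nl of library stock) in duplicate plates.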
# KDM4E inh = qHTS Assay for Inhibitors of Human Jumonji Domain Containing 2E (JMJD2E) | Lysine-specific demethylase 4E (Homo sapiens), B2RXH2 | JMJD2E catalytic domain, FDH-coupled NADH fluorescence (FDH is formaldehyde dehydrogenase) | Potency, µM (titrated, usually from 57.1 µM), inactives show at the highest dose activity change, negative = inhibition, most hits filed as inhibitors | hit rate 1.6% among 230,000 | AID 2147, 2009;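 further: potency means the concentration at half of the fitted maximal effect; 0% = wells with enzyme and -100% = buffer wells without enzyme; nearly all actives have a fitted effect of over 50% in size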
# Numbers without * were called inactive; ? = inconclusive; · = no result given; [ ] = another dose, or the depositor's remark. Sampled rows, rich in hits. Any-hit rate of the full collection: about 11%. Unless noted, the call rests on the fitted dose curve; in most records, active means well fitted inhibition curve with a large enough effect (not every such curve was filed as active); inconclusive means small, poorly fitted or top-dose-only effect, or another doubt; inactive means no such curve, though single readings can be large or run the other way. Unless noted, on the % scale 0 is the no-effect control and ±100 the full control effect.
SMILES,HPGD block,ALDH1A1 block,PNC assembly inh,KDM4E inh
O=S(=O)(NC(=S)NC1CCCCC1)c1ccc(Cl)cc1,·,25.1µM*,·,-7.9%
COc1cccc2c1OC(=O)CC2c1ccc(C)cc1 (stereo not given),?,-3.8%[120 µM],·,·
COC(=O)Nc1ccc2[nH]cc(CCNC(C)=O)c2c1,-6.2%,5.5%,·,-15.1%
O=C(c1ccccc1[N+](=O)[O-])N1CCc2ccccc2C1,12.6µM*,2.4%,5.3,9.0%
CC1(C)C(CSc2nc3ccccc3[nH]2)C1(Cl)Cl (stereo not given),·,-6.8%,·,12.2%
Cc1cc([N+](=O)[O-])ccc1NC(=O)CN1C2CCC1CC(NC(=O)NC13CC4CC(CC(C4)C1)C3)C2 (stereo not given),·,?,·,2.2%
COc1ccccc1N1Cc2ccccc2C1,?,8.91µM*,?,-23.4%
CC1(C)CC(=O)C(=CN2CCN(C(=O)c3ccco3)CC2)C(=O)C1,-9.3%,22.4µM*,?,4.8%
Cn1ncc([N+](=O)[O-])c1C(=O)N/N=C/c1cccc([N+](=O)[O-])c1,·,-8.4%,·,-13.5%
COc1ccc(/C=N/NC2=NCCCCC2)cc1,12.6µM*,?,3.3,-1.4%
N#CCCSc1nc(N2CCOCC2)c2c(c1C#N)CCCC2,-3.9%,12.6µM*,?,-8.9%
C(=C\c1ccccn1)/c1cccnc1,·,·,·,-2.3%
CN=CC1=C(O)c2ccccc2C1=O,-7.1%,-1.1%,67.1,5.1%
CC(c1ccccc1)C1C(C#N)=C(N)OC2=C1C(=O)CC(C)(C)C2 (stereo not given),-14.5%,?,-3.9,3.3%
O=C(NC1CCCCC1)N(Cc1ccccc1)Cc1ccco1,-8.1%,?,?,-3.2%
COCCNCCCCOc1ccc(C)cc1[N+](=O)[O-],-8.2%,2.82µM*,?,5.4%
O=C(Nc1ccccc1C(F)(F)F)c1cccnc1,-7.1%,7.1%,48.5,9.3%
COc1ccccc1OS(=O)(=O)c1ccc(NC(C)=O)cc1,·,?,·,5.3%
Cc1ccc(NS(=O)(=O)c2ccc(C(=O)NCC3CCCO3)cc2)cc1 (stereo not given),·,13.5%,·,0.1%
Cc1ccccc1NC(=O)Cn1nnc(S(=O)(=O)c2ccc(C(C)(C)C)cc2)c1N,-8.1%,3.9%,56.9,3.3%
COc1ccc(/C=C2\SC(=O)N(CCn3cnnn3)C2=O)cc1,·,-17.6%,·,-11.3%
Cn1c(CCNC(=O)c2ccco2)nc2cc(NS(=O)(=O)c3ccccc3)ccc21,-14.6%,20µM*,-20.3,10.4%
CCCCCCCCCCCCCCCC(=O)NC(C)C,-3.2%,-1.5%,·,3.4%
CCN1C(=O)/C(=C2\SC(=S)N(NC(=O)c3ccccc3O)C2=O)c2ccccc21,·,·,·,25.1µM*
O=C(Cn1c(=O)oc2cc(S(=O)(=O)N3CCOCC3)ccc21)N1CCc2ccccc2C1,-2.5%,-10.8%,1.1,6.4%
SMILES,HPGD block,ALDH1A1 block,PNC assembly inh,KDM4E inh
CCCCN(CC)S(=O)(=O)c1ccc2c(c1)CCCN2C(C)=O,-6.1%,?,-9.9,-3.5%
Cc1sc2nc3c(C(=O)N4CCCC4)cc(C(=O)c4ccccc4O)cn3c(=O)c2c1C,·,20µM*,·,?
CCO[C@H]1OC(C(=O)NCc2ccccc2)=C[C@@H](c2ccc3c(c2)OCO3)[C@@H]1CCCO,·,7.5%,·,7.9%
Oc1ccc2ccccc2c1CN1CCCC1,·,?,·,31.6µM*
O=C(NCCCCN1CCCC1)c1ccc(Cc2nc3ccccc3[nH]2)cc1,-9.9%,-15.3%,·,·
O=C(CN1CCCc2ccccc21)NCCc1ccc(Cl)cc1,·,-16.5%,·,1.8%
Cc1ccccc1NC(=O)Cn1cccc1,31.6µM*,8.0%,?,-1.3%
Clc1ccc(-c2n[nH]c3c2CCC3)cc1Cl,17.8µM*,?,8.7,-7.4%
COC(=O)N/N=C/c1cc(N=Nc2ccccc2)ccc1O,·,·,·,4.3%
